The list is not random: actives were taken first. Their share in the collection is about 4.6%.
TRHR enhancer = allosterically enhances the human TRH receptor | 360,000 compounds, 0.66% hits | AID 493056 | TRHR cells, fluo-8 calcium fluorescence, EC20 TRH enhancement | enhancement, % at 2 µM; in the data active = enhancement above about 30%; also: 0% is about no effect
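Enhancer read-out: after compound pinning and an initial kinetic agonist-mode read, an EC20 of TRH (10 nM final) was injected and fluo-8 calcium signal (Ex 480/Em 530) followed at 1 s/cycle for 100 cycles in TRHR-expressing cells.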
D1 antag = blocks dopamine activation of the human D1 receptor; activity change, negative = inhibition, % at 10 µM; HEK293 TREx D1 cells, calcium flux, dopamine EC80; active compounds read low; AID 504652; P21728; 360,000 compounds, 3.2% hits; in the data active = activity change below about -30%; also: % is scaled to controls: 0 for no effect and ±100 for the full control effect
Target sequence (P21728 whole entry, looked up): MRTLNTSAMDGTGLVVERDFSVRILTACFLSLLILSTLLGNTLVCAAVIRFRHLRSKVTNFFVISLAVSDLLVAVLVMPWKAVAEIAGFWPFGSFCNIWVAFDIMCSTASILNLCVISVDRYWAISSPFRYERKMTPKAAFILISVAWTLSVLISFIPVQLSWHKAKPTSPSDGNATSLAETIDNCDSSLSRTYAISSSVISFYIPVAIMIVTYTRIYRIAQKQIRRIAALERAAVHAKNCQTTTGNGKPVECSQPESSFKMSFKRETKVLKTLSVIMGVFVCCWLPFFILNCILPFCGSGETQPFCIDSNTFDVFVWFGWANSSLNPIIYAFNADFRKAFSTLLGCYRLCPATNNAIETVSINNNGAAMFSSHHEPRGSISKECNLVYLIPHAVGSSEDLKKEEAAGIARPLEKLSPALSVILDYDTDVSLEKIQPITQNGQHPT
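Inducible Hek293 Trex D1 cells (tetracycline, overnight, 30 C). Calcium dye 30–90 min RT. Antagonist mode: EC80 dopamine added after 180 s compound read.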
D1 agonist = human D1 receptor agonism; P21728; HEK293 T-REx D1 cells, calcium flux, agonist mode; activation, % at 2 µM; 360,000 compounds, 1% hits; also: 0% is about no effect
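Inducible HEK293 T-REx D1 cells, force-coupled to calcium signalling, were plated at 4000 cells/well with tetracycline and held overnight at 30 C. After no-wash calcium dye loading, compound-evoked calcium rise over 180 s flagged agonists.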
TRHR agonist = TRH receptor (human) agonism; P34981; TRHR cells, calcium flux fluo-8, FDSS agonist mode; activation, % at 2 µM; 360,000 compounds, 0.18% hits; AID 493084; also: 0% is about no effect
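Fluo-8-loaded TRHR cells; 10 s baseline, compound added, kinetic Ca2+ fluorescence read 1/s, agonist mode.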
D1 PAM = enhances dopamine response at the human D1 receptor; 360,000 compounds, 0.036% hits; HEK293 TREx D1 cells, calcium flux, dopamine EC20 potentiation; potentiation, % at 10 µM; in the data active = potentiation above about 30%; also: 0% is about no effect
The depositor's hits bear a star; x = no result given. Rule as the data show it, unless noted: active = activation above about 30%; inactive = the rest.

SMILES	TRHR enhancer	D1 antag	D1 agonist	TRHR agonist	D1 PAM
O=C(O)c1cc(S(=O)(=O)Nc2ccc(N3CCCCC3)cc2)ccc1Cl	3	-30	1	0	-4
O=C(NCCOc1ccccc1)c1ccccc1[N+](=O)[O-]	4	1	1	0	-2
Cc1ccccc1NC(=O)CN1C(=O)COc2ccc(Cl)cc21	-11	-92*	4	1	-9
COc1ccc(Cl)cc1NC(=O)CCCn1c(C)c2cnn(-c3ccccc3)c(=O)c2c1C	2	-79*	1	0	-5
CC1=C(C(=O)NCc2ccccc2C)C2(CCCCCC2)OC1=O	3	2	2	-1	0
CC1CCc2[nH]c3ccc(C(=O)N(C)CC(=O)Nc4ccccc4Br)cc3c2C1 (stereo not given)	0	26	2	0	-2
CC(C)C(=O)OCCN=C1NS(=O)(=O)c2ccccc21	6	-36*	3	1	-6
Cc1ccc(OCC(=O)c2cc(C)n(CC(F)(F)F)c2C)c([N+](=O)[O-])n1	1	-11	4	0	0
Cc1ccc(SCc2ccc(C(=O)Nc3cccc([N+](=O)[O-])c3)cc2)cc1	-1	-51*	6	1	-3
COc1ccc(N2CCN(C(CNC(=O)C(C)C)c3ccc4c(c3)OCO4)CC2)cc1 (stereo not given)	6	9	4	1	2
CCNC(=S)N1CCN(S(=O)(=O)/C=C/c2ccccc2)CC1	40*	5	0	-1	-1
O=C(O)Cn1cccc1C(=O)c1ccccc1	2	-16	33*	13	-2
CCOC(=O)c1noc2nc(C)n(CC(=O)NC(C)CC)c(=O)c12 (stereo not given)	34*	-4	1	0	1
C=CCOC(=O)/C(=C\c1ccccc1)NC(=O)c1ccco1	7	-43*	3	0	-4
CCCNC(=O)C1CC(=O)N(c2ccc(OCC)cc2)C1 (stereo not given)	-1	-1	3	0	5
Nc1nc2ccccc2n1CCOc1ccc(Cl)cc1	9	-4	11	1	-15
CC1CCN(CC(O)CN2c3ccccc3Sc3ccccc32)CC1 (stereo not given)	15	-89*	33*	1	-9
CC(C(=O)Nc1ccc2c(c1)OCO2)n1cnc2c1c(=O)n(C)c(=O)n2C (stereo not given)	1	-12	-1	0	3
O=C(NC1=NCCS1)C1Cc2ccccc2CN1C(=O)c1ccccc1 (stereo not given)	-3	-4	4	-1	9
Cc1ccc(S(=O)(=O)N2CCN(C(=O)COC(=O)CCOc3cc(C)ccc3C)CC2)cc1	1	-17	27	0	-6
O=[N+]([O-])c1cccc(-c2nc(-c3cccs3)c(-c3cccs3)[nH]2)c1	4	-36*	2	-1	-8
N=c1oc2cc(O)ccc2cc1C(=O)Nc1ccccn1	31*	14	5	5	3
COc1cc(/C=C/C(=O)OCC(=O)Nc2cc(S(=O)(=O)N(C)C)ccc2Cl)ccc1O	-2	6	7	-2	-3
COc1ccc(OC)c(C2(O)CSC(=Nc3cccnc3)N2Cc2ccco2)c1 (stereo not given)	4	x	2	-2	-2
O=C(NCc1ccccc1)C1CCCN1S(=O)(=O)c1ccc(F)cc1 (stereo not given)	0	5	0	-2	-1
SMILES	TRHR enhancer	D1 antag	D1 agonist	TRHR agonist	D1 PAM
Cc1ccc2oc(-c3ccc(C)c(NC(=O)c4ccc(-c5ccccc5[N+](=O)[O-])o4)c3)nc2c1	1	-10	-1	0	-3
COc1nc(C)ccc1-c1noc(-c2ccccn2)n1	0	-9	-2	0	-6
O=C(C1=C[C@@H](c2ccc(Br)cc2)C[C@@H](OCc2ccc(CO)cc2)O1)N1CCOCC1	1	-3	2	1	0
Cc1ccc(NC(=O)/C(C#N)=C\c2ccc(Cl)cc2Cl)cc1C	8	-14	-1	-1	-5
O=C(c1c(F)cccc1F)N1CCC(O)(c2ccc(F)cc2)CC1	-6	-3	1	0	-7
CCCCn1nnnc1SCC(=O)Nc1cccc(C)c1	5	-9	1	-1	-1
O=C(COc1ccccc1C(=O)Nc1ccccc1)NCCc1ccccc1	5	-13	10	1	-3
O=C(COc1ccc([N+](=O)[O-])cc1Cl)NCC1CCCO1 (stereo not given)	4	-39*	2	0	-5
Cc1cc(C)n2nc(C(=O)OCC(=O)N3CC(C)CC(C)C3)nc2n1 (stereo not given)	1	0	2	0	-2
CCOc1ccc(OCCC(=O)OCC(=O)Nc2ccc3c(c2)OCO3)cc1	-7	-53*	7	0	-6
COc1cc(/C=C/c2ccc3cccc(OC)c3n2)c(OC(C)=O)c([N+](=O)[O-])c1	-2	-32*	4	0	-8
COc1ccc(C2CC(=O)Nc3c2c(C)nn3-c2nc(C)cc(C)n2)c(OC)c1OC (stereo not given)	1	3	1	1	0
Cc1ccc(C(=O)NCc2nnnn2-c2ccc(C)c(C)c2)cc1	4	-7	-1	-1	-2
CCOC(=O)C1=C(C)Nc2ccccc2N=C1NC(=O)Cc1ccc(Br)cc1	-2	4	-1	0	1
CC(C)N(Cc1ccccc1)C(=O)CN1C(=O)NC2(CCCc3ccccc32)C1=O (stereo not given)	2	8	6	1	3
COC(=O)Cc1c(C)c2ccc(OCC(=O)N3CCOCC3)cc2oc1=O	-4	-32*	1	1	-1
CC[C@@H]1C=C(C)C[C@H](C)C[C@H](OC)[C@H]2O[C@@](O)(C(=O)C(=O)N3CCCC[C@H]3C(=O)O[C@H](/C(C)=C/[C@@H]3CC[C@@H](O)[C@H](OC)C3)[C@H](C)[C@@H](O)CC1=O)[C@H](C)C[C@@H]2OC	-11	-4	32*	1	-1
CNc1nc(-c2ccc3c(c2)CCN3C(=O)CC(C)(C)C)c(C)s1	8	-35*	3	0	2
CCOc1ccc(/C=C/C(=O)OCC(=O)NCCc2ccc(OCC)c(OCC)c2)cc1OC	-2	10	0	0	-2
COc1ccc2cc(C(c3nnnn3C(C)(C)C)N3CCc4ccccc4C3)c(=O)[nH]c2c1 (stereo not given)	11	-45*	0	0	-2
CCOc1ccc(CNC(=O)c2ccc3nc(Cc4ccc(OC)cc4)oc3c2)cc1OC	12	-2	12	0	0
CN(Cc1ccccc1)C1CCCN(C(=O)c2ccc(Cl)s2)C1 (stereo not given)	1	-31*	2	0	-9
O=C(CNC(=S)N(Cc1ccccc1F)C1CCCCC1)NCC1CCCO1 (stereo not given)	3	-46*	3	0	-1
Nc1ccc(/C=C/C(=O)c2ccco2)cc1	5	7	72*	21	0
Cc1nc2cccnc2n1C1CCN(S(=O)(=O)c2ccc(C(C)C)cc2)CC1	1	0	39*	-1	0
